Source: PubChem BioAssay (National Center for Advancing Translational Sciences (NCATS))
TGFb inhibitor = qHTS for Inhibitors of TGF-b | HepG2 CAGA-GFP TGF-b/SMAD3 reporter, GFP fluorescence, 18 h; TGF-beta stimulated, 500 pg/mL final | Potency, µM (highest dose often 46.1 µM), inactives show at the highest dose activity, negative = inhibition, most hits filed as inhibitors | 410,000 compounds, 1.2% hits | AID 588855, 2011; further: on the % scale 0 is the no-effect control and ±100 the full control effect; nearly all actives have a fitted effect of over 65% in size
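Read-out: total well GFP (ex488/em500-530) summed from mean per-cell fluorescence. Cells: HEPG2 CAGA-GFP, 1% FBS DMEM, 18 h at 37 degrees C with 500 pg/mL final TGF-beta. Unstimulated wells served as the full-inhibition control; stimulated DMSO wells = 0%.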
Anesthetic bind = qHTS Assay for Identification of Novel General Anesthetics | 350,000 compounds, 0.074% hits | apoferritin/1-aminoanthracene competitive binding, fluorescence | AID 485281, 2010 | Potency, µM (top dose mostly 77.5 µM), without a hit: top-dose activity change, negative = displacement, actives largely listed as inhibitors; further: on the % scale 0 is the no-effect control and ±100 the full control effect; nearly all actives have a fitted effect of over 20% in size
Target sequence (P02791 2-175 limits assumed): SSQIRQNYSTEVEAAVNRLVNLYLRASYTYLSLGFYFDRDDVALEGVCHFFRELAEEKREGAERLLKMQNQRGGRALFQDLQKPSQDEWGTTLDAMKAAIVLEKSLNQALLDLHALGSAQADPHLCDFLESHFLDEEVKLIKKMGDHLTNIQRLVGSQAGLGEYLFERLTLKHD
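10 uM apoferritin + 50% sat. 1-AMA, PBS; cpd 10 min RT; Ex380/Em535 endpoint; normalized to free probe vs complex; 4-param Hill fit; propofol titration as pos. ctrl.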
ATXN viability = Viability Counterscreen for Primary qHTS for Inhibitors of ATXN expression. AID 651635, 2014. S2 cells (HEK-293 line with an ATXN2-luciferase reporter) viability, CellTiter-Fluor protease fluorescence, 24 h. Potency, µM (series often up to 56.7 µM), hits mostly cytotoxic. 400,000 compounds, 0.49% hits; further: nearly all actives have a fitted effect of over 40% in size
HepG2 viability = qHTS for Inhibitors of TGF-b: Cytotox Counterscreen | HepG2 CAGA-GFP viability, ATP luminescence, 18 h | Potency, µM (highest dose often 46.1 µM), for inactives: at the highest dose activity change, negative = cytotoxicity, usual class: cytotoxic | 410,000 compounds, 0.76% hits
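HepG2 CAGA-GFP cells (1000/well, DMEM with 1% FBS) received compound, then TGF-beta at 500 pg/mL final, and were incubated 18 hours at 37 degrees C. Viability was read by CellTiter-Glo luminescence. Media-only wells were set as complete cell-killing and DMSO as no toxicity.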
ATXN2 expr inh = Primary qHTS for Inhibitors of ATXN expression; HEK-293 ATXN2-luciferase reporter, luminescence, 24 h; Potency, µM (series often up to 57 µM), for inactives: at the top dose activity change, negative = inhibition, usual class: inhibitors; 360,000 compounds, 0.72% hits; further: on the % scale 0 is the no-effect control and ±100 the full control effect; nearly all actives have a fitted effect of over 55% in size
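ATXN2-luciferase reporter cells (luciferase flanked by upstream and downstream ATXN2 gene portions) were treated 24 h at 37 °C with compounds at up to 57 uM. SteadyGlo luminescence gave expression; GF-AFC fluorescence gave viability.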
The depositor's hits bear a star; i = inactive; ? = inconclusive; nt = no result given; [ ] = dose if it differs, or a comment. An excerpt weighted towards active compounds, which were near 2.4% of everything screened. The call rests on the fitted dose curve; in most records, active means well fitted curve in the direction sought with a large enough effect; inconclusive means small, poorly fitted or top-dose-only effect, or another doubt; inactive means no such curve, though single readings can be large; an effect the other way counts as inactive or inconclusive. Potency means the concentration at half of the fitted maximal effect.

SMILES	TGFb inhibitor	Anesthetic bind	ATXN viability	HepG2 viability	ATXN2 expr inh
Nn1c(SCC(=O)Nc2cccc(F)c2)nnc1C1CCCCC1	14%	8.9µM*	i	8%	-3%
O=C(NCCCN1CCN(c2ccc(F)cc2)CC1)c1sc2ncccc2c1-n1cccc1	?	1%	?	-27%	?
Cc1cc(C(=O)COC(=O)c2ccccc2O)c(C)n1Cc1cccs1	-37%	-6%	i	-3%	0.71µM*
CCc1ccc(CNC(=O)Cn2nc(-c3ccc(Cl)cc3)ccc2=O)cc1	?	16µM*	i	-66%	-34%
CCCC[n+]1ccn(C2=C([O-])c3ccccc3C(=O)/C2=N\S(=O)(=O)c2ccc(Br)cc2)c1	6.3µM*	-13%	?	-44%	-11%
CC(=O)c1ccc(NC(=O)c2ccc(C)c(S(=O)(=O)N3CCOCC3)c2)cc1	-6%	-3%	i	-10%	6%
CCCCC(=O)NC(c1ccc(C(C)C)cc1)c1ccc2cccnc2c1O (stereo not drawn)	?	-13%	i	-46%	-82%
CCN(C(=O)COC(=O)c1c(NC(C)=O)sc(C)c1C)c1c(N)n(Cc2ccccc2)c(=O)[nH]c1=O	1%	nt	i	-6%	nt
c1ccc(CCNc2nc3ccccc3s2)cc1	2%	13µM*	i	-35%	148%
N#C/C(=C\c1cccc([N+](=O)[O-])c1)C(=O)NCc1ccc(Cl)cc1	?	-23%	?	-28%	24µM*
CC(=O)Nc1nc2c(ccc3ccccc32)s1	?	-2%	i	-53%	33%
CC(C)CCn1cnc2c(oc3nc4c(cc32)CCCC4)c1=O	-12%	-6%	?	-7%	-17%
COc1ccc(-c2nc(Cn3c(SCc4ccc(F)cc4)nc4cccnc43)c(C)o2)cc1	?	5%	nt	-26%	nt
O=C(Cn1c(=O)cnc2ccccc21)N1CCN(S(=O)(=O)c2ccccc2Br)CC1	-5%	nt	i	1%	3%
COc1ccc2nc(NC(=O)CN3C(=O)NC4(CCCC4)C3=O)sc2c1	-21%	nt	?	-27%	23%
Cc1cc(C)nc(N(C#N)CC(=O)c2ccccc2)n1	4%	-6%	?	-26%	-14%
CC(=O)c1cccc(NC(=O)CCS(=O)(=O)c2ccc(Br)s2)c1	15%	-23%	i	-4%	13%
COc1ccc(N(C(=O)c2cnccn2)C(C(=O)NC2CCCCC2)c2ccc(Cl)cc2)cc1 (stereo not drawn)	11%	nt	i	0%	-8%
O=C(O)c1ccccc1C(=O)Nc1ccc(Oc2cccc3ccccc23)cc1	-2%	?	i	-31%	1.6µM*
Cc1nnc(N2CCCC(C(=O)Nc3cccc(C(F)(F)F)c3)C2)c2nn(-c3ccccc3)c(C)c12 (stereo not drawn)	?	-12%	16µM*	-83%	-20%
O=c1ccc(N=Nc2ccccc2)ccc1O	-25%	-11%	13µM*	18µM*	?
CN1CCN(C2Cc3cc(F)ccc3Sc3ccc(Cl)cc32)CC1 (stereo not drawn)	32µM*	nt	?	-105%	nt
CS(=O)(=O)N1CCN(Cc2cc3nc(-c4cccc5[nH]ncc45)nc(N4CCOCC4)c3s2)CC1	-29%[92.2 µM]	nt	nt	-8%[92.2 µM]	?
COc1cc(-n2nc(C)c3c2OC(N)=C(C#N)C3c2ccccc2)c(Cl)c(Br)c1O (stereo not drawn)	?	6%	14µM*	-32%	-9%
Cn1nc(C(C)(C)C)cc1NC(=O)Nc1ccc(F)cc1F	-1%	-2%	i	-1%	2%
SMILES	TGFb inhibitor	Anesthetic bind	ATXN viability	HepG2 viability	ATXN2 expr inh
CCOC(=O)CSc1cccc2cccnc12	?	-11%	?	8.9µM*	20µM*
Cc1ccc(S(=O)(=O)CCC(=O)c2ccc(O)cc2O)cc1	11µM*	-21%	i	11µM*	22%
O=C1c2cccc(OCc3ccc(F)cc3)c2CCN1Cc1ccccc1	18µM*	13%	i	-36%	-18%
Nc1ncnc(Sc2ccccc2)c1[N+](=O)[O-]	-26%	-4%	i	7%	28%
C/C(=N\NC(=O)c1cc(C2CC2)nc2ccccc12)c1ccc(O)cc1O	?	-7%	?	-17%	2.5µM*
Nc1sc2c(c1C(=O)NC1CC1)CCCC2	6%	nt	?	0%	-11%
CCCCCCCCCCCCCCCC[N+](C)(C)Cc1ccccc1	nt	nt	35µM*	nt	32µM*
CCN(CC)C(=O)C1=C(C)N(CCCOC)C(=O)C(CC(=O)NCc2cccs2)C1 (stereo not drawn)	-3%	nt	i	-2%	4%
Cc1ccc(NC2=CC(=O)c3sc(C)nc3C2=O)cc1	nt	-12%	nt	nt	nt
O=C(Nc1cccc(S(=O)(=O)Nc2ccc(Cl)cc2)c1)c1ccc(Cl)nc1	14µM*	2%	?	-41%	?
NC(=O)[C@@H]1CCCN1C(=O)C(Cc1cnc[nH]1)NC(=O)C1CCC(=O)N1 (stereo partly drawn)	nt	6%	nt	nt	nt
C[N+](C)(CCCCCI)c1ccc(/C=C/c2nc3ccccc3s2)cc1	8.9µM*	nt	nt	-40%	nt
N#C/C(=C(/O)COC(=O)CSc1ccc(Cl)cc1)c1nc2ccccc2[nH]1	17%	-3%	14µM*	-14%	28µM*
COc1ccc(-c2[nH]c3ccccc3c2SCCNC(=O)c2ccc(S(=O)(=O)N(C)C)cc2)cc1	0%	-10%	?	-4%	-6%
O=S(=O)(N(Cc1ccccc1)[C@H](CO)Cc1ccccc1)N(Cc1ccccc1)[C@H](CO)Cc1ccccc1	-8%	nt	i	-10%	?
COc1ccc(C=CC(=O)Nc2ccccc2C(=O)O)cc1OC	nt	nt	nt	nt	0.97µM*
COc1ccc(S(=O)(=O)N2CCCCC2)cc1NC(=O)Cn1cnc2c1c(=O)n(C)c(=O)n2C	-7%	nt	i	-2%	7%
C/C=C(/C(=C/C)c1ccc(OC(C)=O)cc1)c1ccc(OC(C)=O)cc1	nt	nt	i	nt	-12%
O=C(NNC(=O)c1ccc(CNS(=O)(=O)c2ccc(F)c(Cl)c2)cc1)c1ccccc1	nt	nt	nt	nt	-1%
